Source: PubChem BioAssay (NCATS)
Inconclusive results are not listed. A call without a number means that no potency is given here. A number with no mark means an inactive call. Active and inactive are the calls of the source. Calls follow the shape of the dose curve; as a rule, active = well fitted curve in the direction sought with a large enough effect; inconclusive = small, poorly fitted or top-dose-only effect, or another doubt; inactive = no such curve, though single readings can be large; an effect the other way counts as inactive or inconclusive.

Assays:
[1] = tested on: Zika virus NS2B-NS3 protease; assay: Primary screen GU AMC qHTS for Zika virus inhibitors (AID 1347154); also: nearly all actives have a fitted effect of over 70% in size; also: potency is read from the fitted curve at half-maximal effect
How it was run: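 Unlinked Zika NS2B hydrophilic domain/NS3 protease domain noncovalent complex (25 nM final) in 10 mM Tris-HCl pH 8.0, 0.01% Tween 20, with AMC peptide substrate. Fluorescence (ex 340, em 450 nm) change over 15 min, room temperature; percent inhibition fitted to 4-parameter Hill equation.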

[2] = tested on: Zika virus NS2B-NS3 protease (linked construct); assay: Primary screen NINDS Rhodamine qHTS for Zika virus inhibitors (AID 1347160); also: nearly all actives have a fitted effect of over 55% in size
How it was run: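 Purified NS2B-NS3 protease with the NS2B hydrophilic domain joined by a flexible linker (25 nM) in 10 mM Tris-HCl pH 8.0, 0.01% Tween 20, preincubated 15 min at RT with compound; Rhodamine110 peptide substrate 1.5 µM; fluorescence change over 15 min; 4-parameter Hill fit.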

[3] = OV-KATE Cancer Cell Toxicity qHTS against the NCATS CANVASS Library (AID 1347345)
How it was run: (§1)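 Following a 4 h pre-incubation of 1000 seeded cells, compounds were pinned in an 11-pnt dilution series and left for 72 h; viability then came from CellTiter-Glo.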

[4] = HPAF-II Cancer Cell Toxicity qHTS against the NCATS CANVASS Library (AID 1347346); also: nearly all actives have a fitted effect of over 55% in size
How it was run: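 Cytotoxicity in HPAF-II pancreatic cancer cells: 72 h treatment across 11 concentrations, ATP-based CellTiter-Glo luminescence endpoint.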

[5] = UWB1.289 Cancer Cell Toxicity qHTS against the NCATS CANVASS Library (AID 1347347); conditions: outcome: dose series up to 38.3 µM; also: nearly all actives have a fitted effect of over 60% in size
How it was run: as §1

[6] = OV-SAHO Cancer Cell Toxicity qHTS against the NCATS CANVASS Library (AID 1347348); also: nearly all actives have a fitted effect of over 55% in size
How it was run: as §1

[7] = Panc-1005 Cancer Cell Toxicity qHTS against the NCATS CANVASS Library (AID 1347349); also: nearly all actives have a fitted effect of over 60% in size
How it was run: as §1

[8] = SW1088 Cancer Cell Toxicity qHTS against the NCATS CANVASS Library (AID 1347350); conditions: outcome: dose series up to 76 µM; also: nearly all actives have a fitted effect of over 75% in size
How it was run: as §1

[9] = U-118MG Cancer Cell Toxicity qHTS against the NCATS CANVASS Library (AID 1347351)
How it was run: as §1

[10] = COV-362 Cancer Cell Toxicity qHTS against the NCATS CANVASS Library (AID 1347352)
How it was run: (§2)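 qHTS cytotoxicity: compounds tested in 11 concentrations on 1000 seeded cells per well over 72 h; bortezomib served as control; signal from CellTiter-Glo luminescence.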

[11] = A2780 Cisplatin Sensitive Ovarian Cancer Cell Toxicity qHTS against the NCATS CANVASS Library (AID 1347353); conditions: A2780 ovarian cancer viability, ATPLite luminescence, 72 h; at 91.4 µM (top of the series) unless noted; also: nearly all actives have a fitted effect of over 60% in size
How it was run: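 Seventy-two-hour exposure of cisplatin-sensitive A2780 ovarian cells to an 11-concentration qHTS series; cytotoxicity is inferred from loss of ATPLite luminescence. Bortezomib titration served as positive control.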

[12] = UWB1.289-WTBRCA1 Cancer Cell Toxicity qHTS against the NCATS CANVASS Library (AID 1347354); conditions: UWB1.289-WTBRCA1 viability, CellTiter-Glo luminescence, 72 h; at 76 µM (top of the series) unless noted
How it was run: as §2

[13] = HEK-293 Cancer Cell Toxicity qHTS against the NCATS CANVASS Library (AID 1347355); conditions: outcome: dose series up to 91.4 µM; also: nearly all actives have a fitted effect of over 65% in size
How it was run: as §2

[14] = Confirmatory screen NINDS Rhodamine qHTS for Zika virus inhibitors (AID 1347161); also: potency is read from the fitted curve at half-maximal effect; nearly all actives have a fitted effect of over 60% in size
How it was run: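 Enzyme (25 nM, linked NS2B-NS3) was preincubated 15 min with compound in 10 mM Tris-HCl pH 8.0, 0.01% Tween 20. Rhodamine110 substrate (1.5 microM) was then added and fluorescence read at start and after 15 min.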

[15] = tested on: Zika virus NS2B-NS3 protease (linked construct); assay: 384 well plate NINDS Rhodamine confirmatory qHTS for Zika virus inhibitors (AID 1347164);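 also: fluorescence from protease cleavage of Ac-LKRR-rhodamine 110 substrate; nearly all actives have a fitted effect of over 65% in size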; also: potency is read from the fitted curve at half-maximal effect
How it was run: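 Enzyme (final 5/30/60 nM) + cpd (DMSO), ~15 min; add Ac-LKRR-Rd 10 microM final; 25 min RT, dark; FI ex 485/em 538; normalized to no-enzyme, no-inhibitor ctrls; aprotinin intraplate ctrl.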

[16] = molecular target: Lysine-specific demethylase 5B (Homo sapiens) (UniProt Q9UGL1); assay: Optimization screen for KDM5B Histone Demethylases FDH coupled qHTS against the LOPAC library (AID 1347166); conditions: KDM5B demethylation, FDH-coupled NADH fluorescence (FDH is formaldehyde dehydrogenase); at 57.5 µM (top of the series)
Lysine-specific demethylase 5B (Homo sapiens), sequence (Q9UGL1 whole entry, looked up): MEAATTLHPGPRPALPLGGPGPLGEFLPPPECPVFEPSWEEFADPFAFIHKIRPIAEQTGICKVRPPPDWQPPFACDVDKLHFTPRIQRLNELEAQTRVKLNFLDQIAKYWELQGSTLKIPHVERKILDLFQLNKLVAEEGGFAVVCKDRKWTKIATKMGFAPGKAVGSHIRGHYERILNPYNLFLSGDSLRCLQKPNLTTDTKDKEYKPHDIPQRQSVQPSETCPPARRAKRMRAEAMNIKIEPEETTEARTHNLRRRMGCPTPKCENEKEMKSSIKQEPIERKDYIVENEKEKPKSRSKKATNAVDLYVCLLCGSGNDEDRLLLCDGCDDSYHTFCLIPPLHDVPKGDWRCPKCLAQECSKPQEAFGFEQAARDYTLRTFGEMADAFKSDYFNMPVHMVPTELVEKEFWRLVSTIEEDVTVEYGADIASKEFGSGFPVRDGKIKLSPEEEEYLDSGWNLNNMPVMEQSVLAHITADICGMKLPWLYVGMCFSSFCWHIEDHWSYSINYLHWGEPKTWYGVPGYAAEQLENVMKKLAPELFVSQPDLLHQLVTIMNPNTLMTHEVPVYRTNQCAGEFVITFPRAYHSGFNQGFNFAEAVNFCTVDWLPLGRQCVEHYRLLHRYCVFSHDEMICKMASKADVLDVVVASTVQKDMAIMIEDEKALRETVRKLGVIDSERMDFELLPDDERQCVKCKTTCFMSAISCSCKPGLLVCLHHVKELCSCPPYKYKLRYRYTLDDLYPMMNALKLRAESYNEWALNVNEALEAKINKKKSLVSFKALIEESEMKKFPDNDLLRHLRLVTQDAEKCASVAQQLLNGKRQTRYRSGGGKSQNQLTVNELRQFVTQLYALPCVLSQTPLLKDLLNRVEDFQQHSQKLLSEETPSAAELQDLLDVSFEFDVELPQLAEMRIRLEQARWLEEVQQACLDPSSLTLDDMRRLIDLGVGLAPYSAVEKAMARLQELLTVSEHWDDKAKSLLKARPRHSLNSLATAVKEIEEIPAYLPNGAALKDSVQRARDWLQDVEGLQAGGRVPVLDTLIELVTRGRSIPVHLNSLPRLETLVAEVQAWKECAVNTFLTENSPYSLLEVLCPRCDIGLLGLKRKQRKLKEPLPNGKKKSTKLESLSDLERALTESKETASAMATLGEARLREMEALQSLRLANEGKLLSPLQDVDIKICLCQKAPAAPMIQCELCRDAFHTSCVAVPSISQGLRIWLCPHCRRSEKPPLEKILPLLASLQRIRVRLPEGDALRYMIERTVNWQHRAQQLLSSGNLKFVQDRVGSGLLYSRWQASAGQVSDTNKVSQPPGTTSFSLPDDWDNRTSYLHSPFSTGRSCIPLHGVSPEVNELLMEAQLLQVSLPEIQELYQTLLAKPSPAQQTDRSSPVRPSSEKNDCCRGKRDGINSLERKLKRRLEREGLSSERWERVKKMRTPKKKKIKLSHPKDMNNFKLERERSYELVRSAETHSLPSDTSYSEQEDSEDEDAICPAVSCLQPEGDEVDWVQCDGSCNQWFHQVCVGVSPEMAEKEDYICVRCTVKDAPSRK
How it was run: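 KDM5BDeltaAP (200nM final) preincubated 10 min with compound, then 12.5uM H3K4Me3, 25uM a-ketoglutarate, ascorbate, Fe(II), NAD+ and FDH added; 50mM HEPES pH 7.5, 0.01% Tween-20. NADH fluorescence (340/450 nm) change over 30 min, room temperature.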

[17] = Vero cells viability qHTS for Zika virus inhibitors (AID 1347167); also: potency is read from the fitted curve at half-maximal effect
How it was run: (§3)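 Counter-screen for cytotoxicity of hits from NS2B-NS3 protease qHTS. Overnight-attached cells (2.5 x 10^5 cells/mL, DMEM/4% FBS) were dosed in titration, incubated 24 to 48 hours, then assayed by CellTiter Glo.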

[18] = ZIKV-mCherry secondary qHTS for Zika virus inhibitors (AID 1347158); also: potency is read from the fitted curve at half-maximal effect
How it was run: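 After overnight seeding at 37 °C, Vero cells receive compound and then ZIKV-mCherry (MOI 1). Following 48-72 h infection, cells are fixed, counterstained with Hoechst, and imaged; percent infected cells is derived from an mCherry intensity cut-off of 450 RFU.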

[19] = HepG2 cells viability qHTS for Zika virus inhibitors (AID 1347168)
How it was run: as §3

COC(=O)[C@H](NC(=O)c1cc(-c2ccccc2)nc2ccccc12)c1ccccc1
Potency [1]: inactive

CCn1c(=O)[nH]c2cc(Cl)c(Cl)cc21
Potency [1]: inactive

Oc1cc2c(cc1O)C(c1ccccc1)CNCC2 (centres undefined)
Potency [1]: inactive

NC(=Nc1ccccc1)NC(=O)c1nc(Cl)c(N)nc1N
Potency [1]: inactive

CN1CCN(c2nc3cc(C(F)(F)F)ccc3n3cccc23)CC1
Potency [1]: inactive

Nc1nc2c(cnn2CCc2ccccc2)c2nc(-c3ccco3)nn12
Potency [1]: inactive

CC(=O)NCCc1c[nH]c2ccc(O)cc12
Potency [1]: inactive | outcome [2]: inactive | outcome [3]: inactive | outcome [4]: inactive | outcome [5]: inactive | outcome [6]: inactive | outcome [7]: inactive | outcome [8]: inactive | outcome [9]: inactive | outcome [10]: inactive | outcome [11]: inactive [at 46.1 µM] | outcome [12]: inactive [at 38.3 µM] | outcome [13]: inactive

NCCNS(=O)(=O)c1cccc2c(Cl)cccc12
Potency [1]: inactive

O=c1[nH]c(=O)c2nc3ccccc3nc2[nH]1
Potency [1]: inactive

CCCn1c(=O)c2[nH]c(C3CCCC3)nc2n(CCC)c1=O
Potency [1]: inactive

CCCCCCCC/C=C\CCCCCCCC(=O)NCCc1ccc(O)c(O)c1
Potency [1]: 16.8 µM (active) | Potency [14]: 19.6 µM (active) | Potency [15]: 3.16 µM (active) | activity, negative = inhibition [16]: -22.3% | Potency [17]: 8.27 µM (active)

C/C(=C\c1ccc(C(=O)O)cc1)c1ccc2c(c1)C(C)(C)CCC2(C)C
Potency [1]: inactive | Potency [18]: 7.94 µM (active) | Potency [14]: 1.56 µM (active) | Potency [15]: inactive | Potency [17]: inactive | outcome [19]: inactive

COc1cc(C(O)C(=O)O)ccc1O (centres undefined)
Potency [1]: inactive

CC[C@H](NC(=O)c1c(C)c(-c2ccccc2)nc2ccccc12)c1ccccc1
Potency [1]: inactive | activity, negative = inhibition [16]: -4.22%

CSC(=N)N
Potency [1]: inactive

NS(=O)(=O)c1cccc2c1c([N+](=O)[O-])cc1nc(O)c(O)nc12
Potency [1]: inactive

C#CCn1c(=O)c2c(ncn2C)n(C)c1=O
Potency [1]: inactive

CC1CNCCN1S(=O)(=O)c1cccc2cnccc12 (centres undefined)
Potency [1]: inactive

CCCCCCN(CCCCCC)C(=O)Cc1c(-c2ccc(F)cc2)[nH]c2ccccc12
Potency [1]: inactive

Cn1c(=O)c2[nH]c(C3CCCC3)nc2n(C)c1=O
Potency [1]: inactive

CNc1cc(NS(=O)(=O)c2ccc(N)cc2)nc(NC)n1
Potency [1]: inactive

CCCn1c(=O)c2c(ncn2C)n(CCC)c1=O
Potency [1]: inactive
